# Values joined by “and” are separate entries in the source; they are usually repeats but may differ in a detail not shown here. Equal values may be shown once. Results filed as inconclusive are left out. Entries that show only a call come without a potency. Active and inactive are the calls of the source. Unless noted, calls come from the whole dose curve; as a rule, active = well fitted curve in the direction sought with a large enough effect; inconclusive = small, poorly fitted or top-dose-only effect, or another doubt; inactive = no such curve, though single readings can be large; an effect the other way counts as inactive or inconclusive.
# Key:
# [1] = target: Calcium and integrin-binding protein 1 (Homo sapiens) (UniProt Q99828); test: Primary qHTS for Identification of Calcium Integrin Binding Protein 1 (CIB1) Competitor (AID 1508620);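 note: GST tagged CIB1 binding a fluorescein labelled alphaIIb integrin peptide tracer; top concentration of the series differs between compounds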
# Sequence of Calcium and integrin-binding protein 1 (Homo sapiens) (Q99828 whole entry, looked up): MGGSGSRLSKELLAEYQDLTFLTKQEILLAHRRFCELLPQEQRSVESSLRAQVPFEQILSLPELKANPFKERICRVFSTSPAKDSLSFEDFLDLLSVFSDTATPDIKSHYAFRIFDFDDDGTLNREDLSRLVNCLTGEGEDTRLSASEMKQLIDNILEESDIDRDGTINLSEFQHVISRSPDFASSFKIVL
# How it was run: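 Fluorescence polarization competition: GST-tagged CIB1 (1 uM final) preincubated with compound 15 min at room temperature, then FITC-labelled alphaIIb peptide (100 nM final) added. After 15 min at room temperature, polarization read at Ex 480/Em 540.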
# [2] = target: Cytochrome P450 2C9 (Homo sapiens) (UniProt P11712); test: Cytochrome P450 family 2 subfamily C member 9 (CYP2C9) small molecule antagonists: luciferase biochemical (cell-free) qHTS assay (AID 1645842; active = well fitted curve in the direction sought with a large enough effect in the repeat runs; an effect the other way counts as inactive or inconclusive; note: nearly all actives have a fitted effect of over 55% in size; note: potency is the fitted concentration of half-maximal effect)
# Sequence of Cytochrome P450 2C9 (Homo sapiens) (P11712 whole entry, looked up): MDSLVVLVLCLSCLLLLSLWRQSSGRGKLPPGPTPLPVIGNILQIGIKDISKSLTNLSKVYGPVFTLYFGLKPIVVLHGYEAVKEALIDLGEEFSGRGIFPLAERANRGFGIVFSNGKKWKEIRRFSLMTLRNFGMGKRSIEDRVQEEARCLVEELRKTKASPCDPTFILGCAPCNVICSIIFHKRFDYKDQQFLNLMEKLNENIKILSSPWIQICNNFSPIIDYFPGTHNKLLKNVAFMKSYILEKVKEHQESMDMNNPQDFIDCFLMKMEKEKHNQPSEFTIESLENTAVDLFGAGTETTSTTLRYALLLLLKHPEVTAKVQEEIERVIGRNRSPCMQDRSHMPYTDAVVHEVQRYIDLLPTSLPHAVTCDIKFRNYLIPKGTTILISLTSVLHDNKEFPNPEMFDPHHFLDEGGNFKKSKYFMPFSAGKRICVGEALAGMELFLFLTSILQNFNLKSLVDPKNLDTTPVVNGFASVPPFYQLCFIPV
# How it was run: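 P450-Glo CYP2C9 system: proluciferin substrate with enzyme in mix containing 0.4% BSA, 10 min at room temperature, then NADPH regeneration solution added and incubated 1 h at 37C. Detection reagent stopped reaction; luminescence read after 20 min as RLU.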
# [3] = Primary qHTS for inhibitors of nuclear receptor binding SET domain protein 2 (NSD2) in an isogenic RCH-ACV NSD2 p.E1099K mutant (9B) (AID 1645876); note: nearly all actives have a fitted effect of over 70% in size; note: potency is the fitted concentration of half-maximal effect
# [4] = Primary qHTS for inhibitors of nuclear receptor binding SET domain protein 2 (NSD2) in an RCH-ACV wild type WT cells (2C) (AID 1645877); note: nearly all actives have a fitted effect of over 70% in size; note: potency is the fitted concentration of half-maximal effect
# [5] = target: Cytochrome P450 2D6 (Homo sapiens) (UniProt P10635); test: Cytochrome P450 family 2 subfamily D member 6 (CYP2D6) small molecule antagonists: luciferase biochemical (cell-free) qHTS assay (AID 1645840; active = well fitted curve in the direction sought with a large enough effect in the repeat runs; an effect the other way counts as inactive or inconclusive; note: nearly all actives have a fitted effect of over 55% in size; note: potency is the fitted concentration of half-maximal effect)
# Sequence of Cytochrome P450 2D6 (Homo sapiens) (P10635 whole entry, looked up): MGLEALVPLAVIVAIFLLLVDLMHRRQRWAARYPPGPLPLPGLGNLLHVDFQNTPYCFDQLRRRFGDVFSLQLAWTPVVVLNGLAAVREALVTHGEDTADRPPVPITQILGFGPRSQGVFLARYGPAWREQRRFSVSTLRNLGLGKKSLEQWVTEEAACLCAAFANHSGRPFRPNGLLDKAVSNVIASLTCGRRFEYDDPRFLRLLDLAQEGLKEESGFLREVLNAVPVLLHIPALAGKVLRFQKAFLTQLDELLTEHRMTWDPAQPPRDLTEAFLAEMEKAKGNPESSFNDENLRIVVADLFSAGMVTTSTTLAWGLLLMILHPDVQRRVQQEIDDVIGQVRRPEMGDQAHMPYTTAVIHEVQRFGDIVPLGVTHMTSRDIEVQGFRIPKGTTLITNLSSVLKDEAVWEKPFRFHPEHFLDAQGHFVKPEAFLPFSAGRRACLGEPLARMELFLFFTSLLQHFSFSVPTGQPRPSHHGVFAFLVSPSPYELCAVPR
# How it was run: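 P450-Glo CYP2D6 system: proluciferin substrate converted by enzyme to luciferin, read by luminescence proportional to activity. Enzyme-substrate mix with compound 10 min at room temperature, then NADPH regeneration 1 h before detection reagent.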
# [6] = target: Catechol O-methyltransferase (Homo sapiens) (UniProt P21964); test: Confirmatory Screen for Target Class Profiling of Small Molecule Inhibitors of Methyltransferases (AID 1745852); conditions: MTase-Glo luminescence, SAH detection, recombinant enzyme; measured here: COMT max response; stronger effect = lower value
# Sequence of Catechol O-methyltransferase (Homo sapiens) (P21964 whole entry, looked up): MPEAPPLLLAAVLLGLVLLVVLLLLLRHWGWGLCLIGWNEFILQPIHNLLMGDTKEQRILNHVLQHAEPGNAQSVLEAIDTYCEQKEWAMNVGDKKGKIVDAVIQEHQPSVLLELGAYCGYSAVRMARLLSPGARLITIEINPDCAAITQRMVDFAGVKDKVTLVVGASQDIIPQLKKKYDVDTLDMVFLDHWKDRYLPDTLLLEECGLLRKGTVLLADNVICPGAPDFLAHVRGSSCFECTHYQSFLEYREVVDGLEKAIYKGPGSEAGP
# [7] = target: Guanidinoacetate N-methyltransferase (Homo sapiens) (UniProt Q14353); test: as above; conditions: MTase-Glo luminescence, SAH detection, recombinant enzyme; activity change, negative = inhibition: at 57.3 µM (top of the series) unless noted
# [8] = target: Nicotinamide N-methyltransferase (Homo sapiens) (UniProt P40261); test: as above; conditions: MTase-Glo luminescence, SAH detection, recombinant enzyme; measured here: NNMT max response; stronger effect = lower value
# Sequence of Nicotinamide N-methyltransferase (Homo sapiens) (P40261 whole entry, looked up): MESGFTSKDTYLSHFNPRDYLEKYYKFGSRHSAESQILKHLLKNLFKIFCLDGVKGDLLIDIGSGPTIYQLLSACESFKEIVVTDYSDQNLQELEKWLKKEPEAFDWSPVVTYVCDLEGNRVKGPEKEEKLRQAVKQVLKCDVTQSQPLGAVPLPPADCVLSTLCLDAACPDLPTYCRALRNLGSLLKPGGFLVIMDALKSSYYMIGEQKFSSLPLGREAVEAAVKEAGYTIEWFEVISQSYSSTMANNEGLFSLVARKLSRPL
# [9] = target: Phenylethanolamine N-methyltransferase (Homo sapiens) (UniProt P11086); test: as above; conditions: MTase-Glo luminescence, SAH detection, recombinant enzyme; measured here: PNMT max response; stronger effect = lower value
# Sequence of Phenylethanolamine N-methyltransferase (Homo sapiens) (P11086 whole entry, looked up): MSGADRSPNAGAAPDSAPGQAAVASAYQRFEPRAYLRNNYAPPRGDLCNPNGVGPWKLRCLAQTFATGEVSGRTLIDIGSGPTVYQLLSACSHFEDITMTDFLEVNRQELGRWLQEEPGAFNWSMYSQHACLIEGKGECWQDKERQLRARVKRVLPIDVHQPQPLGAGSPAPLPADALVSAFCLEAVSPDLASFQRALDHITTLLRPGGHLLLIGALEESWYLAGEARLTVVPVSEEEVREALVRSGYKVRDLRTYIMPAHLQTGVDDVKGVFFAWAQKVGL
# [10] = target: N-terminal Xaa-Pro-Lys N-methyltransferase 1 (Homo sapiens) (UniProt Q9BV86); test: Confirmatory qHTS for Inhibitors of N-terminal methyltransferase 1 (NTMT1): MTaseGlo Assay (AID 1645874);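 note: luminescence from SAH made as NTMT1 methylates SPKRIA peptide using SAM; nearly all actives have a fitted effect of over 65% in size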
# Sequence of N-terminal Xaa-Pro-Lys N-methyltransferase 1 (Homo sapiens) (Q9BV86 whole entry, looked up): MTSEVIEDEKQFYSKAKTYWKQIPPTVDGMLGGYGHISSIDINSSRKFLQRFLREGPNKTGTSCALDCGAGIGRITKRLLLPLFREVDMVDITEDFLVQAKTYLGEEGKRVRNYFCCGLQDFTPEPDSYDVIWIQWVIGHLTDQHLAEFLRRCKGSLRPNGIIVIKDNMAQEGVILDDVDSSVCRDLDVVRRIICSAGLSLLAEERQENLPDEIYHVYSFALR
# How it was run: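 Room-temperature NTMT1 reaction, 30 min, with 100 uM SAM and 1 uM SPKRIA substrate; enzyme 125 nM. Read-out: MTase-Glo luminescence, normalized to no-enzyme and DMSO controls.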
smiles,measurement,setting,value
COc1cn(-c2ccc(-n3cccn3)cc2F)nc(-c2ccnn2-c2ccccc2)c1=O,Potency,[1],inactive
same,Potency,[2],15.1 µM (active)
same,Potency,[3],inactive
same,Potency,[4],inactive
COc1ccnc2[nH]cc(C(=O)C(=O)N3CCN(C(=O)c4ccccc4)CC3C)c12 (stereo not drawn),Potency,[1],inactive
same,Potency,[5],3.01 µM (active)
same,Potency,[3],inactive
same,Potency,[4],inactive
COc1cc(OC)cc(-c2ccc3c(-c4ccc(F)cc4)[nH]nc3n2)c1,Potency,[1],inactive
same,Potency,[2],7.56 µM (active)
same,Potency,[3],inactive
same,Potency,[4],inactive
Cc1cn(-c2cc(NC(=O)c3ccc(C)c(Nc4nccc(-c5cnccn5)n4)c3)cc(C(F)(F)F)c2)cn1,Potency,[1],inactive
same,Potency,[2],1.51 µM (active)
same,Potency,[3],inactive
same,Potency,[4],inactive
O=C(O)Cn1nnc(-c2ccc(CN(CCCCOc3ccc(CN4CCCC4)cc3)CCc3ccccc3)cc2)n1,Potency,[1],inactive
same,Potency,[5],12 µM (active)
same,Potency,[3],inactive
same,Potency,[4],inactive
same,activity,[6],-3.03%
same,"activity change, negative = inhibition",[7],0%
same,activity,[8],-1.13%
same,activity,[9],0.559%
Cc1cc(OCCN2CCOCC2)nn1-c1ccc2ccccc2c1,Potency,[1],inactive
same,Potency,[5],5.35 µM (active)
same,Potency,[3],inactive
O=C(CC1CC(c2ccc(F)cc2F)=NO1)N1CCOCC1 (stereo not drawn),Potency,[1],inactive
same,Potency,[2],inactive
same,Potency,[3],inactive
same,Potency,[4],inactive
FC(F)(F)Oc1ccc(-c2ccc3nnc(C(F)(F)F)n3c2)cc1,Potency,[1],inactive
same,Potency,[5],inactive
same,Potency,[3],inactive
same,Potency,[4],inactive
CC[C@@H](Nc1c(Nc2cccc(C(=O)N(C)C)c2O)c(=O)c1=O)c1ccc(C)o1,Potency,[1],inactive
same,Potency,[2],2.39 µM (active)
same,Potency,[3],inactive
CC(C)(C)NS(=O)(=O)c1ccc(-c2ccc3[nH]nc(N)c3c2)cc1,Potency,[1],inactive
same,Potency,[2],13.5 µM (active)
NCCCCN(Cc1nc2ccccc2[nH]1)[C@H]1CCCc2cccnc21,Potency,[1],inactive
same,Potency,[2],6.74 µM (active)
Cc1ncc(NC(=O)c2ccc(CN3CCN(C)CC3)c(C(F)(F)F)c2)cc1Nc1nccc(-c2cccnc2)n1,Potency,[1],inactive
same,Potency,[5],10.7 µM (active)
same,Potency,[3],7.28 µM (active) and 5.9 µM (active)
same,Potency,[4],8.17 µM (active) and 5.9 µM (active)
CC1(C)CC=C(c2cnc3ccccc3c2)c2cc(C(=O)Nc3ccc(C(=O)O)cc3)ccc21,Potency,[1],inactive
same,Potency,[2],21.3 µM (active)
NC(N)=NCCC[C@H](NC(=O)c1sccc1NS(=O)(=O)c1cccc2nsnc12)C(=O)O,Potency,[1],inactive
same,Potency,[5],inactive
same,Potency,[3],inactive
Fc1ccc(-c2c3cccc(C(F)(F)F)c3nn2Cc2ccc(F)cc2Cl)cc1,Potency,[1],inactive
same,Potency,[5],inactive
same,Potency,[3],inactive
same,Potency,[4],inactive
CN1C(=O)N(c2cc(Cl)cc(Cl)c2)C(=O)[C@@]1(C)Cc1ccc(Br)cc1,Potency,[1],inactive
same,Potency,[2],3.38 µM (active)
CCc1nn(CCO)c(CC)c1Oc1cc(C#N)cc(C#N)c1,Potency,[1],inactive
same,Potency,[5],inactive
same,Potency,[3],inactive
same,Potency,[4],inactive
CC/C=C/C=C/C1(C)OC(CC(CO)OC)=CC1=O (stereo not drawn),Potency,[1],inactive
same,Potency,[3],inactive
COc1c(C)c(OCC=C(C)C)cc2c1COC2=O,Potency,[1],inactive
same,Potency,[3],inactive
C/C(=C\CC[C@H](CO)[C@@H]1CC[C@]2(C)C3=C(CC[C@@]12C)[C@@]1(C)CCC(=O)C(C)(C)C1CC3)C(=O)O (stereo partly drawn),Potency,[1],inactive
same,Potency,[3],inactive
O=C(NCCN1CCCC1)c1cc(-c2ccc(CN3CCOCC3)cc2)nc2ccc(F)cc12,Potency,[1],inactive
same,Potency,[10],inactive
same,Potency,[3],inactive
same,Potency,[4],inactive
C[C@@H]1O[C@@H](O[C@H]2[C@H](OC(=O)[C@]34CCC(C)(C)C[C@H]3C3=CCC5[C@@]6(C)C[C@@H](O)[C@@H](O[C@@H]7O[C@H](CO)[C@@H](O)[C@H](O)[C@H]7O)[C@@](C)(CO)C6[C@H](O)C[C@@]5(C)[C@]3(C)CC4)OC[C@H](O)[C@@H]2O)[C@H](O)[C@H](O[C@@H]2OC[C@](O)(CO)[C@H]2O)[C@H]1O[C@@H]1OC[C@@H](O)[C@H](O[C@H]2O[C@H](C)[C@@H](O)[C@H](O)[C@@H]2O)[C@H]1O (stereo partly drawn),"activity change, negative = inhibition",[1],5.13% [at 12.4 µM] (inactive)
same,"activity change, negative = viability loss",[3],-25.2% [at 9.23 µM] (inactive)
CC(O)C/C=C/C=C/C(=O)OC1C=C2COC(=O)C2(O)C2(C)CCCC(C)(C)C12 (stereo not drawn),Potency,[1],inactive
same,Potency,[3],inactive
COc1cccc(CNc2ccc(S(=O)(=O)Nc3nc4ccccc4s3)cc2)c1O,Potency,[1],inactive
same,Potency,[2],6.74 µM (active)
same,Potency,[3],inactive
same,Potency,[4],inactive
C=C1C(O)CCC2(C)CC3(OC)OC(=O)C(C)=C3CC12 (stereo not drawn),Potency,[1],inactive
same,Potency,[3],inactive
C=CC1(C)CC=C2C(CCC3C(C)(C(=O)O)CCCC23C)C1 (stereo not drawn),Potency,[1],inactive
same,Potency,[3],inactive

# Source: PubChem BioAssay (NCATS)
